Out of some 370,000 compounds screened, about 1,600 (0.43%) were called active. Rule as the data show it: active = inhibition above about 24%; inactive = the rest. Only a selection was taken, and actives are over-represented in it overall.
Each molecule was assayed against Major prion protein (Homo sapiens) (UniProt P04156) (assay: inhibitors of human cell surface prion protein PrPC, primary screen, cell-based, TR-FRET (AID 720596; also: 0% = median of the test wells and 100% = reference compound wells)). Conditions: TR-FRET read-out, at 13.8 µM, hits give high values.
For `O=C(Nc1ccccn1)C1CCN(S(=O)(=O)c2ccc3c(c2)OCCO3)CC1`, the inhibition was -7.97% (inactive).
For `CC(=O)Nc1cccc(OCC(=O)/C=C2\N(C)c3ccccc3C2(C)C)c1`, the inhibition was 29.7% (active).
`COc1ccccc1CNC(=O)c1cc(-c2cc(F)ccc2OC)n[nH]1` was tested, and the inhibition was -1.69% (inactive).
In the case of `CC(C)CC(N=C1NC(C)(C)Cc2ccccc21)C(=O)O` (stereo not given), the inhibition was -0.6% (inactive).
`O=C(/C(=N\O)n1cncn1)c1ccc(Br)cc1Br` was tested, and the inhibition was -3.03% (inactive).
For `CSc1nccc(NC(=O)c2ccc(C(C)(C)C)cc2)n1`, the inhibition was 29.4% (active).
`COc1cccc(NC(=S)C(C#N)=C2N(C)c3ccccc3N2C)c1` was tested, and the inhibition was -1.55% (inactive).
With `CCOc1ccc(NC(=O)C2CC(=O)N=C(N)S2)cc1` (stereo not given) the inhibition was 3.27% (inactive).
For `CCCCCCCCCCCCn1ccc(=N)cc1`, the inhibition was 34.3% (active).
`Cn1cccc1C1(C(F)(F)F)NCCNC1=O` (stereo not given) was tested, and the inhibition was -0.11% (inactive).
For `CC(=O)c1c(C)[nH]c(=S)c(C#N)c1-c1ccc(F)cc1`, the inhibition was 2.25% (inactive).
With `C=C(C)c1cccc(C(C)(C)NC(=O)NCCN(CC)CC)c1` the inhibition was -1.16% (inactive).
In the case of `Cc1ccc(S(=O)(=O)NCC2CCC(C(=O)N3CCOCC3)CC2)cc1` (stereo not given), the inhibition was 9.49% (inactive).
`O=C(Oc1ccccc1)Oc1ccc2c(c1)oc(=O)c1ccccc12` was tested, and the inhibition was 31.3% (active).
In the case of `CC(C)(C)NC(=O)COc1ccc(CNc2ccc3[nH]c(=O)[nH]c3c2)cc1`, the inhibition was -1.03% (inactive).
`CCOC(=O)c1c(-c2ccccc2)oc2ccc(OC(=O)N(C)C)cc12` was tested, and the inhibition was -3.58% (inactive).
With `N#Cc1c(-c2ccc(Cl)cc2)c2c([nH]c1=S)CCCC2` the inhibition was -2.9% (inactive).
For `c1ccc(-n2ncc(-c3nn[nH]n3)n2)cc1`, the inhibition was 1.91% (inactive).
With `CN1CCn2cnc(C(=O)NCC(=O)OC(C)(C)C)c2C1=O` the inhibition was -0.34% (inactive).
For `Cc1cc2oc3ccc(NCCC4CCCN4C)cc3c(=O)c2cc1C` (stereo not given), the inhibition was -13.5% (inactive).
With `CC(C)N(C(=O)CSc1nc(COc2ccccc2)nc2ccccc12)C(C)C` the inhibition was 12.9% (inactive).
In the case of `NC(=O)C1CCN(C(=O)c2ccc3c(=O)n(Cc4cccc(Br)c4)c(=S)[nH]c3c2)CC1`, the inhibition was 9.5% (inactive).
In the case of `COc1ccc(CC(=O)NC(C)c2ccc(Cl)c(Cl)c2)cc1S(=O)(=O)N1CCOCC1` (stereo not given), the inhibition was 4.45% (inactive).
In the case of `FC(F)(F)c1cccc(NC(=S)OC2CCC23CCC(c2ccccc2)CC3)c1` (stereo not given), the inhibition was 24.4% (active).
In the case of `COc1ccc(NC(=O)COC(=O)CNC(=O)C2CCCCC2)cc1`, the inhibition was 31.5% (active).
In the case of `COc1ccc(C[C@H]2CN3C(=NC[C@H]3C)N2CCNC(=O)CCC2CCCCC2)cc1`, the inhibition was -0.91% (inactive).
For `Cc1cc(C(=O)NN=C/C=C/c2ccco2)n[nH]1`, the inhibition was -15.4% (inactive).
In the case of `O=C(c1ccco1)N1CCN(CC(=O)N(C2CCCCC2)C2CCS(=O)(=O)C2)CC1` (stereo not given), the inhibition was 7.46% (inactive).
`CCc1ccc(OCC(=O)N(Cc2ccccc2)C2CCS(=O)(=O)C2)cc1` (stereo not given) was tested, and the inhibition was 7.58% (inactive).
In the case of `CCOC(=O)C1CCN(C(=O)C2CCCN(S(=O)(=O)c3ccc(OC)c(Cl)c3)C2)CC1` (stereo not given), the inhibition was -3.34% (inactive).
For `CC(C)c1ccc(NC(=O)[C@@H](NC(=O)N2CC(=O)Nc3ccccc32)C(C)C)cc1`, the inhibition was 3.7% (inactive).
For `CC12CN(Cc3ccccc3)CC(C)(CN(Cc3ccccc3)C1)C2=NO`, the inhibition was -7.09% (inactive).
`COc1ncnc2c1ncn2CCCNCCN1CCOCC1` was tested, and the inhibition was -1.3% (inactive).
With `CC1(c2ccccc2)NC(=O)N(CC(=O)N2CC(=O)Nc3ccccc32)C1=O` (stereo not given) the inhibition was 1.68% (inactive).
With `COC(=O)c1ccc(CSc2ccc(S(=O)(=O)N3CCCCC3)cn2)cc1` the inhibition was 0.66% (inactive).
For `Cc1ccc(CSc2ccc(S(=O)(=O)N3CCCCC3)cn2)cc1`, the inhibition was 33.8% (active).
In the case of `O=C(NC(Nc1nc2ccc([N+](=O)[O-])cc2s1)(C(F)(F)F)C(F)(F)F)c1ccccc1`, the inhibition was 43.8% (active).
With `Cc1ccc(Cl)cc1NC(=O)C1CCN(S(C)(=O)=O)CC1` the inhibition was 4.88% (inactive).
For `COc1ccc(-c2cc(-c3nnc(SCc4ccc([N+](=O)[O-])cc4)n3N)[nH]n2)cc1`, the inhibition was 0.13% (inactive).
With `COc1cc(C(=O)N2Cc3ccc(Br)cc3-n3nncc3C2)cc(OC)c1OC` the inhibition was -0.36% (inactive).
With `O=C(COC(=O)CNS(=O)(=O)c1ccc(F)c(F)c1F)NC1CCCC1` the inhibition was -0.54% (inactive).
`CCOC(=O)c1c(-c2ccccc2)oc2cc(Br)c(O)cc12` was tested, and the inhibition was 58.6% (active).
With `CC1(C)CC(=O)C2=C(C1)NCN(CCCN1CCOCC1)C2` the inhibition was -0.29% (inactive).
For `CCc1nc2ccc(C(=O)NCCNC(C)=O)cn2c1N(CC)Cc1cccc(Br)c1`, the inhibition was 1.46% (inactive).
`CN(C)C(=O)c1nc2ccc(Cl)cn2c1CNCc1cccc(OC(F)(F)F)c1` was tested, and the inhibition was -9.54% (inactive).
In the case of `CC1=C(C(=O)Nc2cccc(C(=O)NCC(C)c3ccccc3)c2)SCCO1` (stereo not given), the inhibition was 12.5% (inactive).
With `C[C@H]1CN([C@@H](C)CO)C(=O)c2cc(C3=CCCCC3)cnc2O[C@@H]1CN(C)C(=O)Cc1ccccc1` the inhibition was -9.73% (inactive).
In the case of `COC(=O)Cc1nc2c(N)nc(N)nc2[nH]c1=O`, the inhibition was 4.68% (inactive).
In the case of `O=C(Nc1cccn(Cc2c(Cl)cccc2Cl)c1=O)c1ccc(Cl)cc1`, the inhibition was 2.47% (inactive).
With `CCOC(=O)c1c(C)oc2cc(Br)c(OCC(N)=O)cc12` the inhibition was -4.57% (inactive).
In the case of `Cn1cnc(S(=O)(=O)N2C[C@@H](O)COC[C@@H]3O[C@H](CC(=O)NC4CCC4)CC[C@H]32)c1`, the inhibition was 9.27% (inactive).
In the case of `CCN(CC(=O)NCc1ccc(F)cc1)S(=O)(=O)c1ccc(Cl)s1`, the inhibition was -0.88% (inactive).
For `Cc1ccc(Cc2cncc(O)c2)cc1S(=O)(=O)O`, the inhibition was -7.2% (inactive).
`CC(=O)N1CCCc2cc(S(=O)(=O)N3CCCC(C(=O)N4CCN(c5cccc(Cl)c5)CC4)C3)ccc21` (stereo not given) was tested, and the inhibition was 40.4% (active).
For `O=C(Nc1cccn(Cc2ccccc2Cl)c1=O)NC1CCCCC1`, the inhibition was 24.9% (active).
With `CC(c1cccnc1)N(CCN(C)C)C(=O)Nc1ccc(Cl)c(Cl)c1` (stereo not given) the inhibition was 2.3% (inactive).
With `O=C(Nc1c(Cl)c(C2CC2)nn1-c1ccccc1)C(Cl)(Cl)Cl` the inhibition was 1.29% (inactive).
With `Cn1c(=S)sc2ccc3ccccc3c21` the inhibition was 51.9% (active).
For `COC(=O)CSc1nc(C2CC2)nc2ccccc12`, the inhibition was 34% (active).
In the case of `CC(=O)Nc1ccc(S(=O)(=O)NNC(=O)CCc2ccccc2)cc1`, the inhibition was -0.14% (inactive).
